Consider 10 compounds from PubChem BioAssay (NCI).

Assay in all cases: NCI-60 one-dose screen, 48 h (100 = growth as untreated, 0 = no growth, -100 = all killed)
What all share (details): 10 µM unless noted

Experiment [1] deals with SR leukemia.
For experiment [2], the system named is RPMI-8226 leukemia.
The subject of experiment [3] is OVCAR-8 ovarian.
Experiment [4] has as its system OVCAR-5 ovarian.
For experiment [5], the system named is OVCAR-4 ovarian.
Experiment [6] has as its system SK-OV-3 ovarian.
The subject of experiment [7] is IGROV1 ovarian.
Experiment [8] has as its system OVCAR-3 ovarian.
Experiment [9] relates to HS 578T breast.
Experiment [10] concerns NCI/ADR-RES ovarian.
Experiment [11] relates to T-47D breast.
Experiment [12] deals with BT-549 breast.
The test system of experiment [13] is MDA-MB-435 melanoma.
In experiment [14] the test system is MCF7 breast.
The test system of experiment [15] is HCT-116 colon.
For experiment [16], the system named is HCC-2998 colon.
The test system of experiment [17] is KM12 colon.
Experiment [18] has as its system SW-620 colon.

The structures appear in SMILES notation. This is part of a sample that, as a whole, favours compounds with a hit. Of some 83,000 tested, about 20% had one in any assay.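 How to read the values: 0–100, growth inhibition (40 = 60% inhibited); 0, no net growth; -100 to 0, cell death (-40 = 40% of starting cells died; -100 = all dead).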 Values without a mark were called inactive. Active and inactive are the calls of the source. How the source made its calls: active means growth percent below 10; inactive means the rest.

Turning to `O=C(Cn1c[n+](CC(=O)c2ccc([N+](=O)[O-])cc2)c2ccccc21)Nc1cccc2cccnc12`, the growth in experiment [1] is 61.8%; in experiment [2] it was 10.2%; in experiment [3], 93.2%; in [4], 93.9%; in experiment [5], 20.4%; in experiment [6], 109%. For the same compound, the growth in experiment [7] was 71.1%; in experiment [8], 38.6%; in [9], 74.6%; in experiment [10], 102%; in experiment [11] it was 33.9%; in experiment [12], 35.9%. The growth is 60% in experiment [13]; 31.4% in [14]; 37.2% in experiment [15]; 50.4% in experiment [16]; 78.4% in experiment [17].

Turning to `Cc1cc2cc3ccc(N(C)C)cc3nc2cc1N`, the growth in experiment [1] was -2.93% (active); in experiment [2], -19.1% (active); in experiment [3], -2.19% (active); in [4], 3.07% (active); in [5] it was -11.9% (active); in [6] it was -8.06% (active). The growth was -1.84% (active) in [7]; -24.7% (active) in [8]; -32.5% (active) in experiment [9]; 42.4% in [10]; -9.44% (active) in experiment [11]; 20.7% in experiment [12]. Besides, the growth was 5.71% (active) in experiment [13]; -37.9% (active) in experiment [18]; -4.08% (active) in [14]; -20% (active) in experiment [15]; -20.7% (active) in [17].

Regarding `O=C1c2c(c3c4cccc(F)c4[nH]c3c3ccc4ccccc4c23)C(=O)N1O`, the growth is 7.28% (active) in experiment [1]; 0.257% (active) in experiment [2]; 42.2% in experiment [3]; 103% in [4]; 56.6% in [5]; 75.5% in experiment [6]. The growth is 35.2% in [7]; 36% in experiment [8]; 62.1% in experiment [9]; 64.2% in [10]; 19.6% in experiment [11]; 52.7% in experiment [12]. In addition, the growth is 60.7% in experiment [13]; 31.2% in experiment [18]; 19.4% in [14]; 16.9% in [15]; 76.3% in [16]; 25.4% in experiment [17].

Turning to `COc1cc(/C=C2\COc3ccc(-c4ccccc4)cc3C2=O)cc(OC)c1`, the growth in experiment [1] is 58.5%; in experiment [2] it was 3.36% (active); in experiment [3], 56.2%; in experiment [4], 106%; in experiment [5] it was 63.8%; in experiment [6], 108%. In addition, the growth in [7] is 90.8%; in experiment [8], 69%; in experiment [9] it was 92.9%; in experiment [10], 61%; in [11], 70.3%; in experiment [12], 74.7%. For the same compound, the growth in experiment [13] is 66%; in experiment [18] it was 62.8%; in experiment [14], 57.3%; in [15] it was 62.1%; in [17] it was 68.5%.

As to `C=CC(=O)N[C@@H](/C=C/C(=O)OCC)Cc1ccc(-c2cc(Cl)cc(Cl)c2)cc1`, the growth in experiment [1] was 7.26% (active); in experiment [2], -2.44% (active); in [3], 16.8%; in [4], 55.8%; in experiment [5], 10.7%; in experiment [6] it was 26.7%. Further, the growth was 36.2% in experiment [7]; 13.5% in experiment [8]; 40.3% in experiment [9]; 8.7% (active) in experiment [10]; -4.93% (active) in experiment [11]; 4.23% (active) in [12]. Further, the growth in [13] was 1.71% (active); in experiment [18], 11.7%; in experiment [14] it was 4.06% (active); in experiment [15], 11.1%; in [16], 41.6%; in [17], 24.2%.

As for `CNC(=O)c1cccc(Cn2nc(C)c(NC(=O)c3ccc(COc4ccc(C(F)(F)F)cc4C)cc3)c2C)n1`, the growth is 22% in experiment [1]; 32.7% in [2]; 35.8% in experiment [3]; 104% in [4]; 37.8% in experiment [5]; 74% in experiment [6]. The growth in experiment [7] is 65.1%; in experiment [8], 35.1%; in [9] it was 87.7%; in [10], 33.4%; in experiment [11] it was 7.54% (active); in [12], 22.1%. Further, the growth in experiment [13] was 43.2%; in experiment [18] it was 81.8%; in experiment [14], 21.7%; in experiment [15], 24.4%; in [16] it was 61.7%; in experiment [17] it was 65.4%.

`CCC(CC)NCC(C)(C)O`: the growth is 93.4% in experiment [1]; 107% in [2]; 99% in [3]; 108% in experiment [4]; 105% in experiment [5]; 110% in experiment [6]. Besides, the growth was 98% in [7]; 119% in experiment [8]; 107% in experiment [9]; 106% in [10]; 123% in experiment [11]; 106% in [12]. Besides, the growth is 108% in [13]; 107% in experiment [18]; 97.9% in [14]; 103% in experiment [15]; 92.2% in [16]; 104% in experiment [17].

Turning to `Nc1c(C(=O)Nc2ccnc3ccccc23)sc2nc3c(cc12)CN(Cc1ccccc1)CC3`, the growth in experiment [1] was 35.5%; in experiment [2], 38.8%; in experiment [3], 69.5%; in [4], 94.1%; in experiment [5] it was 78.6%; in experiment [6] it was 98.9%. Also, the growth in experiment [7] was 86.4%; in [8], 85.1%; in experiment [9], 89.9%; in experiment [10], 69.2%; in experiment [11], 38.5%; in experiment [12], 30.8%. Moreover, the growth in experiment [13] is 73.6%; in [18], 95.3%; in experiment [14], 68.9%; in [15], 45%; in experiment [16], 103%; in experiment [17] it was 79.7%.

For the compound `COc1ccc(-c2nc([C@@H](C)Sc3nc(N)cc(N)n3)c(C)s2)cc1OCCN1CCOCC1`, the growth in [1] is 97.5%; in [2], 70.3%; in experiment [3], 95.8%; in experiment [4], 121%; in [5], 106%; in experiment [6] it was 131%. Moreover, the growth in experiment [7] was 123%; in experiment [8], 102%; in experiment [9] it was 94.2%; in [10], 101%; in [11], 99.5%; in experiment [12], 96.1%. For the same compound, the growth in [13] was 110%; in [18], 107%; in experiment [14], 101%; in experiment [15], 103%; in experiment [16] it was 83.9%; in experiment [17], 104%.

As to `Nc1nc(Nc2ccccc2SSc2ccccc2Nc2nc(N)nc(-c3cccs3)n2)nc(-c2ccsc2)n1`, the growth in experiment [1] is 31.3%; in experiment [2] it was 71.9%; in experiment [3], 76.9%; in experiment [4], 118%; in experiment [5], 70.4%; in experiment [6] it was 110%. Also, the growth in experiment [7] is 58.9%; in [8] it was 90.4%; in [9], 93.3%; in experiment [10], 4.43% (active); in experiment [11] it was 56.2%; in experiment [12], 86%. The growth in experiment [13] is 98.1%; in experiment [18], 80.4%; in [14], 68.1%; in experiment [15], 84.9%; in experiment [16] it was 111%; in [17] it was 67.6%.
